Growth data for eight compounds are collected here from PubChem BioAssay (NCI).

What all share (test): NCI-60 one-dose screen, 48 h (100 = growth as untreated, 0 = no growth, -100 = all killed)
One test has as its system SR leukemia. The note with it: 10 µM unless noted.
The next test relates to RPMI-8226 leukemia. The settings on record: 10 µM unless noted.
The test system of another test is OVCAR-8 ovarian. The settings on record: 10 µM unless noted.
Another test deals with OVCAR-5 ovarian. The settings on record: 10 µM unless noted.
Another test deals with OVCAR-4 ovarian. The note with it: 10 µM unless noted.
For a further test, the system named is SK-OV-3 ovarian. The note with it: 10 µM unless noted.
In a further test the test system is IGROV1 ovarian. The note with it: 10 µM unless noted.
Another test has as its system OVCAR-3 ovarian. The note with it: 10 µM unless noted.
The next test concerns HS 578T breast. The note with it: 10 µM.
A further test has as its system NCI/ADR-RES ovarian. The settings on record: 10 µM unless noted.
The next test has as its system T-47D breast. The settings on record: 10 µM unless noted.
In the next test the test system is BT-549 breast. The note with it: 10 µM unless noted.
A further test deals with MDA-MB-435 melanoma. The settings on record: 10 µM unless noted.
A further test relates to SW-620 colon. The settings on record: 10 µM unless noted.
The subject of another test is MCF7 breast. The settings on record: 10 µM unless noted.
The next test relates to HCT-116 colon. The note with it: 10 µM unless noted.
The subject of another test is HCC-2998 colon. The note with it: 10 µM unless noted.
A further test relates to KM12 colon. The settings on record: 10 µM unless noted.

Compounds without any hit were thinned out: in the full panel of roughly 83,000, 20% have a hit.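 Single-concentration screen, 48 h exposure, 96-well plates. Endpoint: percent growth. Below 10 = active.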 Unmarked numbers belong to inactive results. Activity calls are given as the source filed them.

`c1ccc(C(Nc2ccccn2)(c2ccccc2)c2ccccc2)cc1`: the growth in the test on SR leukemia was 97%; in the test with RPMI-8226 leukemia, 34.7%; in the test on OVCAR-8 ovarian, 70.4%; in the test on OVCAR-5 ovarian it was 77.6%; with OVCAR-4 ovarian, 79.9%; in the test with SK-OV-3 ovarian, 67.5%. The growth in the test with IGROV1 ovarian is 88.7%; with OVCAR-3 ovarian it was 82%; in the test on HS 578T breast, 93.4%; with NCI/ADR-RES ovarian, 63.3%; in the test with T-47D breast, 72.7%; in the test with BT-549 breast, 99.2%. Also, the growth in the test with MDA-MB-435 melanoma is 96.5%; with SW-620 colon, 84.4%; with MCF7 breast, 62.4%; in the test on HCT-116 colon, 65.7%; with HCC-2998 colon, 82.6%; with KM12 colon, 71.9%.
As for `COC(=O)CNS(=O)(=O)c1ccc2c(c1)Cc1cc(S(=O)(=O)NCC(=O)OC)ccc1-2`, the growth with SR leukemia was 102%; with RPMI-8226 leukemia, 103%; in the test on OVCAR-8 ovarian, 97.3%; in the test with OVCAR-5 ovarian, 103%; in the test with OVCAR-4 ovarian, 102%; in the test on SK-OV-3 ovarian, 97.7%. In addition, the growth is 96.5% in the test on IGROV1 ovarian; 102% in the test on OVCAR-3 ovarian; 95.7% in the test with HS 578T breast; 105% in the test on NCI/ADR-RES ovarian; 99.5% with T-47D breast; 100% with BT-549 breast. The growth with MDA-MB-435 melanoma was 103%; with SW-620 colon it was 102%; in the test with MCF7 breast, 95.5%; with HCT-116 colon it was 109%; with HCC-2998 colon, 111%; in the test with KM12 colon it was 109%.
In the case of `CC1(C)C(N(O)C(=O)Nc2ccc(Cl)cc2)N(c2ccc(Cl)cc2)C(=O)N1CC(=O)N/N=C/C=C/c1ccc([N+](=O)[O-])o1` (stereo not drawn), the growth with SR leukemia is -13.1% (active); in the test on RPMI-8226 leukemia, -23.7% (active); in the test on OVCAR-8 ovarian it was 3.32% (active); with OVCAR-5 ovarian it was 6.4% (active); in the test with OVCAR-4 ovarian it was 14.9%; in the test on SK-OV-3 ovarian, 57.8%. The growth in the test with IGROV1 ovarian is -5.58% (active); with OVCAR-3 ovarian, -26.8% (active); in the test on HS 578T breast it was -11.4% (active); in the test on NCI/ADR-RES ovarian, 95%; in the test on T-47D breast, 34.3%; in the test with BT-549 breast, -19.1% (active). For the same compound, the growth with MDA-MB-435 melanoma was -15.3% (active); with SW-620 colon it was -15.7% (active); in the test with MCF7 breast it was 7.37% (active); with HCT-116 colon, -98.1% (active); in the test on KM12 colon, 23.1%.
Consider `COc1ccc(NC(=O)/C=C/c2ccc(NC(=O)N3CCCC3)cc2)cn1`, for which the growth is 106% in the test with SR leukemia; 99.5% with RPMI-8226 leukemia; 101% in the test with OVCAR-8 ovarian; 113% with OVCAR-5 ovarian; 101% with OVCAR-4 ovarian; 101% with SK-OV-3 ovarian. Moreover, the growth in the test with IGROV1 ovarian is 105%; in the test with OVCAR-3 ovarian it was 103%; in the test on HS 578T breast, 95.9%; with NCI/ADR-RES ovarian, 107%; with T-47D breast, 99.9%; in the test on BT-549 breast, 97.4%. The growth in the test with MDA-MB-435 melanoma was 103%; with SW-620 colon it was 106%; with MCF7 breast it was 91.7%; in the test with HCT-116 colon, 103%; in the test with HCC-2998 colon, 111%; in the test on KM12 colon, 103%.
With `COc1ccc2[nH]c(O)c(/C=c3/ccc4c(c3)N=C(c3ccc(F)cc3)N=4)c2c1`, the growth in the test on SR leukemia was 59.8%; in the test on RPMI-8226 leukemia, 76.5%; in the test with OVCAR-8 ovarian it was 76.9%; in the test with OVCAR-5 ovarian, 113%; in the test with OVCAR-4 ovarian it was -38.2% (active); in the test with SK-OV-3 ovarian it was 62.9%. The growth was -7.41% (active) in the test with IGROV1 ovarian; 75.3% in the test on OVCAR-3 ovarian; 51.1% in the test with HS 578T breast; 75.2% in the test with NCI/ADR-RES ovarian; 28.3% with T-47D breast; 26.7% in the test with BT-549 breast. Besides, the growth in the test with MDA-MB-435 melanoma is 57.8%; in the test on SW-620 colon, 41.3%; in the test with MCF7 breast, 41.7%; with HCT-116 colon it was -22.6% (active); in the test on HCC-2998 colon, 104%; with KM12 colon it was 74.9%.
As to `COc1cc(Cn2c(-c3ccccc3)cc3c2-c2oncc2CC3)cc(OC)c1OC`, the growth in the test on SR leukemia was 8.51% (active); in the test with RPMI-8226 leukemia, 40.5%; in the test with OVCAR-8 ovarian it was 34.2%; in the test with OVCAR-5 ovarian it was 69.1%; in the test with OVCAR-4 ovarian, 54.8%; in the test with SK-OV-3 ovarian it was 13%. Also, the growth is 18.4% in the test with IGROV1 ovarian; -44.3% (active) in the test with OVCAR-3 ovarian; -1.69% (active) in the test with HS 578T breast; 4.65% (active) in the test with NCI/ADR-RES ovarian; 38.1% with T-47D breast; 41.2% with BT-549 breast. Besides, the growth with MDA-MB-435 melanoma is -58.1% (active); in the test with SW-620 colon, 24.3%; in the test with MCF7 breast it was 14.1%; in the test with HCT-116 colon, 25.3%; in the test with HCC-2998 colon it was 42.7%; with KM12 colon, 26.2%.
In the case of `CCCCN(CCCC)CCCN=c1nc2c(c(N)n1-c1ccccc1)c(=S)n(-c1ccccc1)c(=S)n2-c1ccccc1`, the growth in the test on SR leukemia was -65.2% (active); with RPMI-8226 leukemia it was -53.4% (active); in the test on OVCAR-8 ovarian, -36.1% (active); with OVCAR-5 ovarian it was -60.2% (active); in the test on OVCAR-4 ovarian, -82% (active); in the test with SK-OV-3 ovarian, -86.5% (active). Further, the growth in the test with IGROV1 ovarian was -70.9% (active); in the test with OVCAR-3 ovarian, -100% (active); in the test on HS 578T breast it was -64.6% (active); with NCI/ADR-RES ovarian, -71.1% (active); with T-47D breast, -62.1% (active); in the test on BT-549 breast, -90.6% (active). In addition, the growth with MDA-MB-435 melanoma was -100% (active); with SW-620 colon, -100% (active); with MCF7 breast it was -88.1% (active); in the test with HCT-116 colon, -25% (active); in the test with HCC-2998 colon it was -91.5% (active); with KM12 colon, -100% (active).
In the case of `O=C1C(Cl)=C(N/N=c2/[nH][nH]/c(=N/NC3=C(Cl)C(=O)c4ccccc4C3=O)c3ccccc23)C(=O)c2ccccc21`, the growth with SR leukemia is 19.7%; with RPMI-8226 leukemia, 33.8%; with OVCAR-8 ovarian it was 78.1%; in the test with OVCAR-5 ovarian it was 119%; with OVCAR-4 ovarian, 78.5%; with SK-OV-3 ovarian, 73.6%. Further, the growth is 59.6% in the test with IGROV1 ovarian; 66.2% in the test on OVCAR-3 ovarian; 37.4% in the test with HS 578T breast; 66.1% in the test on NCI/ADR-RES ovarian; 15.3% with T-47D breast; 83.1% in the test with BT-549 breast. The growth in the test with MDA-MB-435 melanoma was 102%; in the test with SW-620 colon it was 60.6%; in the test on MCF7 breast, 54%; in the test with HCT-116 colon, 61.8%; in the test on HCC-2998 colon, 93.9%; in the test on KM12 colon, 18.5%.
